Source: PubChem BioAssay (NCI)
Compounds without any hit were thinned out: in the full panel of roughly 83,000, 20% have a hit.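 In brief: 96-well plates, 48 h treatment, single concentration, percent growth endpoint.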 A number with no mark means an inactive call. Activity calls are given as the source filed them. How the source made its calls: active means growth percent below 10; inactive means the rest.

Test system: HL-60(TB) leukemia
Assay: NCI-60 one-dose screen, 48 h (100 = growth as untreated, 0 = no growth, -100 = all killed)
Conditions: 10 µM unless noted

SMILES | growth
O=C(C(Br)C(Br)c1ccccc1)C(Br)C(Br)c1ccccc1 (stereo not given) | -49.7% (active)
Nc1ncnc2c1N=C(c1ccc([N+](=O)[O-])cc1)CC(c1ccc3c(c1)OCO3)N2 (stereo not given) | 105%
O=c1[nH]ccc2c(S(=O)(=O)N3CCCNCC3)cccc12 | 87.1%
COc1cccc(CNc2c3ccccc3nc3ccccc23)c1 | 40.9%
CCCCCCCCCCCCCC(=S)NCCCC[C@H](NC(=O)OCc1ccccc1)C(=O)Nc1ccccc1 | 8.79% (active)
Cc1nn(-c2ccccc2)c(N2CCCCC2)c1/C=N/NC(=O)Cn1c(=O)sc2ccccc21 | 69.9%
CCN(CC)C(CC(=O)c1ccccc1)C(=O)c1ccccc1 (stereo not given) | 63.5%
CN1CCN(c2ccc3c(c2)nc(NNC(=O)c2cnccn2)c2cccn23)CC1 | -9.26% (active)
COc1cc(-c2cn(-c3ccc(Cl)c(Cl)c3)c(=O)[nH]2)cc(OC)c1OC | 88.1%
Fc1cnc(NC2CC2)nc1-c1cnc2ccc(N3CCOCC3)cn12 | -15.5% (active)
CCN(CC)CCOc1ccc(/C(=C(\Cl)c2ccccc2)c2ccccc2)cc1 | 75.9%
OC(COc1cccc2ccccc12)CN1CCN(c2ccccc2)CC1 (stereo not given) | 90.9%
CN(C)CCCN1c2ccccc2Sc2ccc(C(F)(F)F)cc21 | 0.95% (active)
CC(=O)OC(C(=O)O)c1ccccc1 (stereo not given) | 3.72% (active)
CC1(C)CC[C@]23CC[C@]4(C)[C@H](CC[C@@H]5[C@@]6(C)CCNCC(C)(C)[C@@H]6CC[C@]54C)[C@H]2[C@H]1OC3 | 23.6%
